# The whole screen tested about 16,000 compounds, of which about 2,600 (16%) were called active. Another 20% or so got no clear call; they are omitted. Only a sample is shown. Values without a mark were called inactive. Calls follow the shape of the dose curve; as a rule, active = well fitted curve in the direction sought with a large enough effect; inconclusive = small, poorly fitted or top-dose-only effect, or effect the other way; inactive = no such curve, though single readings can be large or run the other way.
# Target: Cytochrome P450 2D6 (Homo sapiens) (UniProt P10635)
# Test: Cytochrome panel assay with activity outcomes
# Conditions: recombinant CYP, pro-luciferin dealkylation, luminescence, p450-cyp2d6; series mostly up to 57.1 µM
# % is scaled to controls: 0 for no effect and ±100 for the full control effect.
# Cytochrome P450 2D6 (Homo sapiens), sequence (P10635 whole entry, looked up): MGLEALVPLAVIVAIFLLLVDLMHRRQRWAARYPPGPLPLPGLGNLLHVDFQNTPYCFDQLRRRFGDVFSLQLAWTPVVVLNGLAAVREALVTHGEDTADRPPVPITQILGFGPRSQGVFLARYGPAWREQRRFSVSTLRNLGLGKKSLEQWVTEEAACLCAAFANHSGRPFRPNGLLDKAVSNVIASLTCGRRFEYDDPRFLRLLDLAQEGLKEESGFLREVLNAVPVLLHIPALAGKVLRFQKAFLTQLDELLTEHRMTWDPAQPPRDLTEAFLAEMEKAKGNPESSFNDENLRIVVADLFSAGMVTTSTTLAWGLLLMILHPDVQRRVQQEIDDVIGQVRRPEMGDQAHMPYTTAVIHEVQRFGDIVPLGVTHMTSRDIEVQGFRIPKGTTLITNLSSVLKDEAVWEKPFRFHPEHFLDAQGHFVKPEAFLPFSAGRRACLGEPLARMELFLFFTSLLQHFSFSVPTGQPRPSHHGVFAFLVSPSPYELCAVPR
Compound,AC50,"activity, negative = inhibition"
Oc1ccccc1-c1nnc(-c2ccc(C(F)(F)F)cc2)o1,inactive,
Cc1ccc(S(=O)(=O)N(CC(=O)N/N=C/c2ccc(F)cc2)c2cccc3cccnc23)cc1,inactive,
CC(C)(Oc1ccc(Cl)cc1)C(=O)Nc1cccnc1,inactive,
O=C(c1cnccn1)N1CCC2(CC1)CN(c1ccccc1)C2,inactive,
CC(C)NC(=O)c1ccccc1NC(=O)/C=C/c1ccc([N+](=O)[O-])cc1,inactive,
Cc1ccc(OCC(=O)NNC(=O)CCc2ccccc2)cc1,inactive,
CN1CCN(CCCBr)CC1,,3.38% [at 11.4 µM]
CCCOc1ccc(C(=O)NC(=S)Nc2nc3ccc(C)cc3s2)cc1,inactive,
COc1cc2c(cc1OC)C(C(=O)Nc1cccc(C)n1)C(c1cccnc1)N(C)C2=O (stereo not drawn),inactive,
S=c1[nH]nc(CCc2ccccc2)n1Cc1ccccc1,inactive,
CCc1ccc(-c2cc(C(F)(F)F)n3nc(C(=O)Nc4cnn(Cc5ccccc5C)c4)cc3n2)s1,inactive,
Cc1ccc(OCC(=O)NNC(=O)CCC(=O)Nc2ccc(C)cc2C)cc1,inactive,
COc1ccc(/C=C2\CCCC3C2=NN(C(=O)c2ccco2)C3c2ccc(OC)c(OC)c2)cc1OC (stereo not drawn),inactive,
Nc1ccc(C(=O)C[C@H](N)C(=O)O)cc1O,,-0.576% [at 11.4 µM]
CCCNc1nc(NCC)nc(OC)n1,inactive,
CCOC(=O)C1=C(C)Nc2ncnn2C1c1cccnc1 (stereo not drawn),inactive,
Nc1nnc(SCCOc2cccc(Br)c2)s1,11.2 µM (active),
Cc1cc([N+](=O)[O-])c(C)c(Br)c1C,,-1.18% [at 11.4 µM]
CSc1nsc(SC)c1C(=O)Nc1ccc(C)cc1,10 µM (active),
CCOC(=O)c1c(C)nc2sc3c(=O)n(-c4ccc(C(C)=O)cc4)nnc3c2c1-c1ccc(Cl)cc1,inactive,
C[C@@]12CCC(=O)C=C1CC[C@H]1[C@H]3CC[C@](O)(C(=O)CO)[C@]3(C)CC(=O)[C@@H]12,inactive,

Compound,AC50,"activity, negative = inhibition"
COc1ccc(/C=N/NC(=S)NC2CCS(=O)(=O)C2)cc1OC (stereo not drawn),inactive,
CC1=C(C(=O)N2CCCCCC2)C2(CCC(C)CC2)OC1=O (stereo not drawn),inactive,
CC(C)NC(=O)CSc1nnc(C2CC2)n1-c1ccccc1,inactive,
CCCn1c(-c2ccccc2)nc2c(=O)n(C)c(=O)[nH]c21,inactive,
CN1CCc2cccc3c2[C@@H]1Cc1ccc(O)c(O)c1-3,inactive,
COCCn1c(=O)c(C)nc2cnc(N(C)C)nc21,inactive,
O=c1c2ccccc2sc2c(CO)ccc(NCCN3CCCCC3)c12,1.26 µM (active),
CCC1NC(=S)N(C2CCCCC2)C1=O (stereo not drawn),inactive,
CSc1nc(C)cc(Nc2ccc(O)c(CN3CCOCC3)c2)n1,,-3.84% [at 11.4 µM]
CC(=O)Nc1ccc(S(=O)(=O)c2ccc(N)cc2)cc1,inactive,
NNC(=O)c1ccc[n+](CCc2ccccc2)c1,2 µM (active),
COc1cccc(C(=O)NCCN2CCOCC2)c1,inactive,
O=S(=O)(NCc1cccnc1)c1ccc(Cl)nc1,inactive,
CCOC(=O)c1[nH]c2cc3c(cc2c1NC(=O)CN1CCc2ccccc2C1)OCO3,3.55 µM (active),
Cc1cc(C)c(S(C)(=O)=O)c(Oc2ccc(C(C)(C)C)cc2)n1,inactive,
Clc1ccc2c(c1)N(CCCN1CCCC13CCCCC3)c1ccccc1S2,0.00794 µM (active),
O=C(Oc1ccc2c(c1)CN(Cc1ccccc1)CO2)c1ccccc1,0.501 µM (active),
CCCC(=O)Nc1nnc(CCN2CCCCC2)s1,15.8 µM (active),
O=C(NCc1nc2ccccc2[nH]1)[C@H]1C[C@@H]1[C@H](NP(=O)(c1ccccc1)c1ccccc1)c1ccccc1,inactive,
COc1ccccc1CNc1nc(-c2ccc3c(c2)OCO3)nc2ccccc12,10 µM (active),
Oc1ccccc1-c1cc(-c2ccccc2)no1,inactive,

Compound,AC50,"activity, negative = inhibition"
CC(C)N(CCNC(=O)C1CCC(=O)N1Cc1ccc(F)cc1)Cc1ccccc1 (stereo not drawn),1.26 µM (active),
C[C@@](Cc1ccc(O)c(O)c1)(NN)C(=O)O,inactive,
CN(C)CCCN1CCC2(CCC(C(C)(C)C)CC2)CC1,,9.19% [at 11.4 µM]
COc1ccc2c(c1)CCC1C2CC[C@]2(C)[C@H](NCCCCCCN3C(=O)C=CC3=O)CC[C@@H]12 (stereo partly drawn),inactive,
Cc1cc2cc(C)c3nnc(SCC(=O)NCc4ccc5c(c4)OCO5)n3c2cc1C,17.8 µM (active),
O=C(Nc1cccc2ncccc12)c1cccc(F)c1,inactive,
O=c1[nH]c2ccccc2c2ccccc12,inactive,
Cc1nc2cnc(N3CCNCC3)nc2n(-c2ccccc2)c1=O,inactive,
CCN1CCN(Cc2ccc(NC(=O)Nc3cccs3)cc2)CC1,inactive,
CCCCNC(=O)CSc1nc2ccccc2c(=O)n1CCNC(C)=O,inactive,
Cc1cc2ccc(OC(=O)c3ccc(N=C(N)N)cc3)cc2oc1=O,,-7.56% [at 11.4 µM]
Cn1cc(-c2nc3cnc(N4CCNCC4)nc3n(C)c2=O)c2ccccc21,inactive,
N[C@@H](CSS(=O)(=O)O)C(=O)O,inactive,
COc1ccc([C@H](O)c2ccccn2)cc1,,0.937% [at 11.4 µM]
CC(=O)N1CC2(CC2)CC1c1ccccc1 (stereo not drawn),inactive,
COC(=O)[C@H](C)[C@@H]1C[C@@]1(C)[C@@H](NC(=O)OCc1ccccc1)c1ccccc1,inactive,
C1CCc2c(nc3nnnn3c2NC2CCCC2)C1,inactive,
COc1ccc(C/C(N)=N/OC(=O)Cc2ccccc2)cc1OC,inactive,
Cc1cc(C)cc(N(C(=O)c2ccccn2)C(C(=O)NC2CCCCC2)c2cccs2)c1 (stereo not drawn),inactive,
Cc1ccccc1-c1nc(Nc2ccncc2)c2ccccc2n1,inactive,
Cc1cnc(C(=O)OCC(=O)NC(C)C)cn1,inactive,

# Source: PubChem BioAssay AID1851 (National Center for Advancing Translational Sciences (NCATS), 2009)
